Experimental data reported in PubChem BioAssay AID602143 (Vanderbilt Specialized Chemistry Center, 2011).
Where “and” joins values, the source holds several entries; their conditions need not be identical. Equal values may be shown once. Calls of active or inactive are those of the source. Rule as the data show it: active = remaining activity below about 50%; inactive = the rest.

Each compound was assayed against Phospholipase D2 (Homo sapiens) (UniProt O14939) (assay: PLD2 inhibitors in cells, cell-based, HEK293, single concentration (AID 602143;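 also: tested at 200 nM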)). Conditions: HEK293 cellular PLD2 activity, percent of control; active compounds read low.
Chain of Phospholipase D2 (Homo sapiens) (O14939 whole entry, looked up): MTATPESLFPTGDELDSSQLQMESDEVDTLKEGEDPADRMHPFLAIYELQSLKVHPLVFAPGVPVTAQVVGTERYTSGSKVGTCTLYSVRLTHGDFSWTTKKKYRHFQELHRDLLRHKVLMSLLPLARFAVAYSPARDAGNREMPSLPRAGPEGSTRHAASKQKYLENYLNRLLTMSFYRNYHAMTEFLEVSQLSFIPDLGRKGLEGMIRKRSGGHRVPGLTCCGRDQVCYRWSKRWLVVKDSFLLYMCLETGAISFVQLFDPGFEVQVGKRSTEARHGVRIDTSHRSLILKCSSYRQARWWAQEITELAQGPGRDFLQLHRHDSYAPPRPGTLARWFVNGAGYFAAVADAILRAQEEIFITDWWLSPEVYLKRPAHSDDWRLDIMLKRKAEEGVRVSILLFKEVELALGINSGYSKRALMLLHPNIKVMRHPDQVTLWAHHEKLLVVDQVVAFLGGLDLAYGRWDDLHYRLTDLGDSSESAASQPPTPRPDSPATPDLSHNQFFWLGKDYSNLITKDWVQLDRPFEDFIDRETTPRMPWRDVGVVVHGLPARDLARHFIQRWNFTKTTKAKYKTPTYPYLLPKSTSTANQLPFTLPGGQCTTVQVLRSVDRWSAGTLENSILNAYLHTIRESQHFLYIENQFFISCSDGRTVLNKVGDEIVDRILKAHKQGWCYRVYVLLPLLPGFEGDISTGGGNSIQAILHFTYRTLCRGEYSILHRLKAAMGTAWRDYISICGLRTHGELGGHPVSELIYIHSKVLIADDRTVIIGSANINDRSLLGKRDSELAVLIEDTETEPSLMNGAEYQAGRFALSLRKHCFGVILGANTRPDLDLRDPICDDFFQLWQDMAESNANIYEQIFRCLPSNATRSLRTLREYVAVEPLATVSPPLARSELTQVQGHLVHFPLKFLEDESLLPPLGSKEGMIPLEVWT
Chain of Phospholipase D2 (Homo sapiens) (O14939 whole entry, looked up): as above

| SMILES | remaining activity |
| --- | --- |
| CN(C)c1cccc2c(S(=O)(=O)NCCN3CCC(n4c(=O)[nH]c5ccccc54)CC3)cccc12 | 112% (inactive) |
| O=C(NCCN1CCC(n2c(=O)[nH]c3ccccc32)CC1)Nc1ccccc1F | 105% (inactive) |
| O=c1[nH]c2ccccc2n1C1CCN(CCNS(=O)(=O)c2ccccc2[N+](=O)[O-])CC1 | 108% (inactive) |
| C[C@@H](CN1CCC(n2c(=O)[nH]c3ccccc32)CC1)NC(=O)CCc1ccc(F)cc1 | 48.9% (active) |
| O=C1c2ccccc2C(=O)N1CCN1CCC(n2c(=O)[nH]c3ccccc32)CC1 | 87.7% (inactive) |
| C[C@H](N)CN1CCC(c2nc3ccccc3n2C)CC1 (tested in a mixture with another compound) | 81.2% (inactive) |
| O=C(NCCN1CCC(n2c(=O)[nH]c3ccccc32)CC1)c1cccc2cccnc12 | 74.2% (inactive) |
| C[C@@H](CN1CCC(n2c(=O)[nH]c3ccccc32)CC1)NC(=O)C1C[C@H]1c1ccccc1 (stereo not given in full) | 105% (inactive) |
| C[C@@H](CN1CCC(n2c(=O)[nH]c3cc(I)ccc32)CC1)NC(=O)C1CC1c1ccccc1 (stereo not given in full) | 99.2% (inactive) |
| O=c1[nH]c2ccccc2n1C1CCN(CCNC(=S)Nc2cccc3ccccc23)CC1 | 100% (inactive) |
| C[C@@H](NC(=O)NCCN1CCC(n2c(=O)[nH]c3ccccc32)CC1)c1ccccc1 | 107% (inactive) and 123% (inactive) |
| Nc1cccc(Cl)c1C(=O)NCCN1CCC(n2c(=O)[nH]c3ccccc32)CC1 | 59.2% (inactive) |
| O=C(NCCN1CCC(n2c(=O)[nH]c3ccccc32)CC1)c1cc([N+](=O)[O-])cc([N+](=O)[O-])c1 | 102% (inactive) |
| O=C(C1C[C@@H]1c1ccccc1)N1CCC2(CC1)C(=O)NCN2c1ccccc1 (stereo not given in full) | 84% (inactive) |
| O=C(NCCN1CCC(n2c(=O)[nH]c3ccccc32)CC1)C1(c2ccccc2)CCC1 | 86.3% (inactive) |
| CCS(=O)(=O)NCCN1CCC(n2c(=O)[nH]c3ccccc32)CC1 | 100% (inactive) |
| O=C(NCCN1CCC2(CC1)CNc1ccccc12)C1CC1c1ccccc1 (stereo not given) | 91.2% (inactive) |
| O=C(NCCN1CCC(n2c(=O)[nH]c3ccc(F)cc32)CC1)c1ccc(Cl)c(Cl)c1 | 0% (active) |

| SMILES | remaining activity |
| --- | --- |
| CCOC(=O)CNC(=O)NCCN1CCC(n2c(=O)[nH]c3ccccc32)CC1 | 121% (inactive) |
| C[C@@H](CN1CCC2(C=Cc3ccccc32)CC1)NC(=O)[C@H]1C[C@@H]1c1ccccc1 | 87.1% (inactive) |
| O=C1Cc2cc(CCN3CCN(c4nsc5ccccc45)CC3)c(Cl)cc2N1 | 105% (inactive) |
| O=C(NCCN1CCC(n2c(=O)[nH]c3ccccc32)CC1)C(c1ccccc1)(c1ccccc1)c1ccccc1 | 93.2% (inactive) |
| O=C(NCCN1CCC(n2nnc3ccccc32)CC1)c1cnc2ccccc2c1 | 77.7% (inactive) |
| O=C(NCCN1CCC(n2c(=O)[nH]c3ccccc32)CC1)Nc1ccccc1C(F)(F)F | 114% (inactive) |
| COc1cccc(C(=O)NCCN2CCC(n3c(=O)[nH]c4ccccc43)CC2)n1 | 72.5% (inactive) |
| C[C@@H](CN1CCC(c2nc3ccc(F)cc3[nH]2)CC1)NC(=O)[C@H]1CC1c1ccccc1 (stereo not given in full) | 92.5% (inactive) |
| O=c1[nH]c2ccccc2n1C1CCN(CCNS(=O)(=O)c2ccccc2Br)CC1 | 75.8% (inactive) |
| C[C@@H](CN1CCC(n2c(=O)[nH]c3ccc(F)cc32)CC1)NC(=O)c1ccc(F)cc1 | 66.8% (inactive) |
| C[C@@H](CN1CC=C(n2c(=O)[nH]c3ccccc32)CC1)NC(=O)c1ccc2ccccc2c1 | 15.3% (active) |
| CC(C)C(=O)N[C@@H](C)CN1CCC(n2c(=O)[nH]c3ccccc32)CC1 | 106% (inactive) |
| O=c1[nH]c2ccccc2n1C1CCN(CCNS(=O)(=O)c2ccc(OC(F)(F)F)cc2)CC1 | 81% (inactive) |
| C[C@@H](CN1CCC(n2c(=O)[nH]c3ccccc32)CC1)NC(=O)c1cc2cc(F)ccc2[nH]1 | 0.758% (active) |
| O=C(NCCN1CCN(c2ccncc2)CC1)c1c2ccccc2cc2ccccc12 | 127% (inactive) |
| C[C@@H](CN1CC=C(n2c(=O)[nH]c3ccccc32)CC1)NC(=O)[C@H]1C[C@@H]1c1ccccc1 | 74.4% (inactive) |
| O=C(NCCN1CCC(n2c(=O)[nH]c3ccccc32)CC1)c1cccc(Cl)n1 | 75.4% (inactive) |
